# Laboratory results taken from PubChem BioAssay (NCATS).
# Inconclusive results are not listed. Where a call stands in place of a potency, no number is given. Activity calls are given as the source filed them. Unless noted, calls follow the shape of the dose curve; as a rule, active = well fitted curve in either direction with a large enough effect (not every such curve was filed as active); inconclusive = small, poorly fitted or top-dose-only effect, or another doubt; inactive = flat fitted curve, though single readings scatter.
# Columns and labels:
# [1] = target: Lysosomal acid glucosylceramidase (Homo sapiens) (UniProt P04062); assay: Glucocerebrosidase-p2 (AID 348; in the data active = potency below about 10 µM; also: potency is read from the fitted curve at half-maximal effect); conditions: purified GBA, blue fluorogenic substrate, 40 min
# Chain of Lysosomal acid glucosylceramidase (Homo sapiens) (P04062 whole entry, looked up): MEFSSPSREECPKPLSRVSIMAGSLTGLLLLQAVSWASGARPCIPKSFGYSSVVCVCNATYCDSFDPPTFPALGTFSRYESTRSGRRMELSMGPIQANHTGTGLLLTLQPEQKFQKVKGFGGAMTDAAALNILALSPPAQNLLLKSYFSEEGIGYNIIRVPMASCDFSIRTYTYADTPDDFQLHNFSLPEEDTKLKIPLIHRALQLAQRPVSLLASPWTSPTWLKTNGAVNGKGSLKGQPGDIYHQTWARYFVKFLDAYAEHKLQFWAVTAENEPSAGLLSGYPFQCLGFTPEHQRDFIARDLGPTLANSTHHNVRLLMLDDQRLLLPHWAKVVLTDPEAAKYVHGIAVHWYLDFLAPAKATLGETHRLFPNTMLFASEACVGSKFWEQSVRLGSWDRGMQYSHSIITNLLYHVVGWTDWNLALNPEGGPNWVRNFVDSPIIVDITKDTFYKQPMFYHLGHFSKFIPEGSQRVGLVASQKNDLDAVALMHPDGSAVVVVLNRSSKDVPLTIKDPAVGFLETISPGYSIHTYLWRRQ
# Method in brief: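 Compounds titrated from 0.6 nM upwards against 0.2 nM enzyme in pH 5.9 citric acid/KH2PO4, taurocholate, tween-20; blue fluorogenic substrate 80 uM, 40 min room temperature, stopped and read Ex 365/Em 440 for AC50.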
# [2] = AP1 Signaling Pathway (AID 357)
# Method in brief: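 ME-180 cells with beta-lactamase reporter under AP-1 response element, stimulated with EC50 EGF; compounds tested in titration series, 5 h at 37 °C. CCF4 substrate added 2.5 h at room temperature; 460/530 nm emission ratio gave %activity and AC50.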
# [3] = target: Cytochrome P450 1A2 (Homo sapiens) (UniProt P05177); assay: p450-cyp1a2 (AID 410; calls by dose curve; also: potency is read from the fitted curve at half-maximal effect)
# Chain of Cytochrome P450 1A2 (Homo sapiens) (P05177 whole entry, looked up): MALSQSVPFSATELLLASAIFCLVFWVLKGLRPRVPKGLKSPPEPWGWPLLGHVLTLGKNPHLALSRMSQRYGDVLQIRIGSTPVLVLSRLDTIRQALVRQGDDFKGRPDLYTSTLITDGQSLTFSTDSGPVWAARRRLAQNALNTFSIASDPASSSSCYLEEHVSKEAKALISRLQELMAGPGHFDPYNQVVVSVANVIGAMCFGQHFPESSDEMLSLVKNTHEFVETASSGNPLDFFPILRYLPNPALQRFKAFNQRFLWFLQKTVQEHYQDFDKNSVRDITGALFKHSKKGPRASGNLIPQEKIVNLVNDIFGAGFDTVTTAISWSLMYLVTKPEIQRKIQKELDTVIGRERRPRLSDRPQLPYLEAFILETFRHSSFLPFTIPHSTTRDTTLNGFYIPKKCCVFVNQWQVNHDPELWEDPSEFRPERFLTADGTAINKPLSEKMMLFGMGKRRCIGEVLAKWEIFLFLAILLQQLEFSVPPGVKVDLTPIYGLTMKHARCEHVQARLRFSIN
# Method in brief: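 Inhibition was calculated relative to 57 uM furafylline (full inhibition). The reaction used human CYP1A2 at 20nM with Luciferin-ME at its Km, 100uM, driven by an NADPH-regenerating system for 60 min at room temperature.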
# [4] = Stat Signaling Pathway (AID 446);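 also: ME-180 cervical cancer cells given 40 pM IL-6 alongside compound; SIE-controlled beta-lactamase reporter measured as 460/530 nm FRET emission ratio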
# Method in brief: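 Reporter line: ME-180 cervical carcinoma, SIE-beta-lactamase. Treatment: compound with 40 pM IL-6, 5 hrs, 37 C, in low-serum OPTI-MEM with 10 mM HEPES pH 7.3. Detection: 460/530 nm fluorescence.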
# [5] = target: Glucocorticoid receptor (Homo sapiens) (UniProt P04150); assay: GR-EFC Redistribution (AID 451; calls by dose curve; also: potency is read from the fitted curve at half-maximal effect); conditions: CHO-K1 GR-EFC translocation, beta-gal luminescence, 2 h
# Chain of Glucocorticoid receptor (Homo sapiens) (P04150 whole entry, looked up, the tested form may be a part): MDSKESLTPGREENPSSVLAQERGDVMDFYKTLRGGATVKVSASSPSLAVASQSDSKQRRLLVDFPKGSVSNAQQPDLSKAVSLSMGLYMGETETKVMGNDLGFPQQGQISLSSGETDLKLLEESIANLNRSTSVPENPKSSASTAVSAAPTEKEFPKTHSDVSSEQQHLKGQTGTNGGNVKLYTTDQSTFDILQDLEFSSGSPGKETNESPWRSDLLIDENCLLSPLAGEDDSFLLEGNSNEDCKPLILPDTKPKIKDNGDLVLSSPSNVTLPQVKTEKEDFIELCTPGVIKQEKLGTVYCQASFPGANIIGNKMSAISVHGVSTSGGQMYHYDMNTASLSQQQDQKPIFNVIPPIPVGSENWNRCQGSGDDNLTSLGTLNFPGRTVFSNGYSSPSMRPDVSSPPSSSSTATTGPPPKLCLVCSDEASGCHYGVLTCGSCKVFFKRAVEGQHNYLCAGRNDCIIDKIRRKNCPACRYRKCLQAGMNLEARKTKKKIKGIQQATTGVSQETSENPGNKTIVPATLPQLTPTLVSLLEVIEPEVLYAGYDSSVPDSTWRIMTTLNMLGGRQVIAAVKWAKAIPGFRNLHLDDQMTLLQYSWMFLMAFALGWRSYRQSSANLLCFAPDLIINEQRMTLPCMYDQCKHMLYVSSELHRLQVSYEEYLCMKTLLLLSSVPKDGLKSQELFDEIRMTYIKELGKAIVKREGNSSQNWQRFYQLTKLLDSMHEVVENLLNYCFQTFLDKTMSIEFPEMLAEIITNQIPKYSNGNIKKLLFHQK
# Method in brief: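 Translocation of GR-ED fusion to nuclear EA restores b-gal, read by luminescence after 1 h room-temperature detection. Engineered CHO-K1 biosensor cells, 1,000/well, exposed 2 h at 37 C to titrations up to 46 uM final.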
# [6] = target: Mitogen-activated protein kinase 10 (Mus musculus) (UniProt Q61831); assay: JNK3 AlphaScreen Assay (AID 530);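 also: kinase came from lysate of stimulated human HepG2 cells; signal reports phosphorylation of biotinylated GST-cJun 1-79 at Ser73 with 10 µM ATP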
# Method in brief: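 Room-temperature AlphaScreen kinase assay; pre-activated HepG2 lysate as JNK3 source, biotin-GST-cJun(1-79) substrate, 10 uM ATP, compound 15 min preincubation.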
# [7] = target: 3',5'-cyclic-AMP phosphodiesterase 4B (Homo sapiens) (UniProt Q07343); assay: qHTS Assay for Inhibitors of PDE-IV (AID 607; active = well fitted activation curve with a large enough effect in the main read-out, with a control signal flat, not every such curve was filed as active)
# Chain of 3',5'-cyclic-AMP phosphodiesterase 4B (Homo sapiens) (Q07343 whole entry, looked up): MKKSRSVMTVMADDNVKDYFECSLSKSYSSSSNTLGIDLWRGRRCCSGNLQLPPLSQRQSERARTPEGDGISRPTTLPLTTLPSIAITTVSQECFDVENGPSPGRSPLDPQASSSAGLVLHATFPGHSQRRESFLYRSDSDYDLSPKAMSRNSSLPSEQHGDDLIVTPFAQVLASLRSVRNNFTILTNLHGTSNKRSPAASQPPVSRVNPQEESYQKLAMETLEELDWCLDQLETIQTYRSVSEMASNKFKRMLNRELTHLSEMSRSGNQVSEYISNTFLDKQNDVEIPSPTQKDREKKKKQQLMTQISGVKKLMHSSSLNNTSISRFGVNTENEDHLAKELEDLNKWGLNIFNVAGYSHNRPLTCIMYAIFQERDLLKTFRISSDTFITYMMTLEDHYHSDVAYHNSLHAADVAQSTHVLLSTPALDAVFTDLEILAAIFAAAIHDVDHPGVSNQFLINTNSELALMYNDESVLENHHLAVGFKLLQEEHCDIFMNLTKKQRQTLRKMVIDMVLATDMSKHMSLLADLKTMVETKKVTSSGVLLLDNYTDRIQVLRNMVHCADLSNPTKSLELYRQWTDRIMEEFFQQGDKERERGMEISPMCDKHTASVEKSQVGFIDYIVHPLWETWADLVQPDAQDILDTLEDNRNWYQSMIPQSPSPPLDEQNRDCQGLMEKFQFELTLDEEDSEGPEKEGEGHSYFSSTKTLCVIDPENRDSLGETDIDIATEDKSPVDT
# Method in brief: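 Cell-based read-out of cAMP via a modified cyclic nucleotide-gated channel and membrane potential dye (535/590 nm) in HEK293 cells expressing PDE4 endogenously. Compounds tested up to 22.9 uM final; 100 uM RO 20-1724 reference.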
# [8] = target: Cytochrome P450 3A4 (Homo sapiens) (UniProt P08684); assay: qHTS Assay for Activators of Cytochrome P450 3A4 (AID 885; active = well fitted curve in the direction sought with a large enough effect; an effect the other way counts as inactive or inconclusive; also: nearly all actives have a fitted effect of over 65% in size; also: potency is read from the fitted curve at half-maximal effect)
# Chain of Cytochrome P450 3A4 (Homo sapiens) (P08684 whole entry, looked up): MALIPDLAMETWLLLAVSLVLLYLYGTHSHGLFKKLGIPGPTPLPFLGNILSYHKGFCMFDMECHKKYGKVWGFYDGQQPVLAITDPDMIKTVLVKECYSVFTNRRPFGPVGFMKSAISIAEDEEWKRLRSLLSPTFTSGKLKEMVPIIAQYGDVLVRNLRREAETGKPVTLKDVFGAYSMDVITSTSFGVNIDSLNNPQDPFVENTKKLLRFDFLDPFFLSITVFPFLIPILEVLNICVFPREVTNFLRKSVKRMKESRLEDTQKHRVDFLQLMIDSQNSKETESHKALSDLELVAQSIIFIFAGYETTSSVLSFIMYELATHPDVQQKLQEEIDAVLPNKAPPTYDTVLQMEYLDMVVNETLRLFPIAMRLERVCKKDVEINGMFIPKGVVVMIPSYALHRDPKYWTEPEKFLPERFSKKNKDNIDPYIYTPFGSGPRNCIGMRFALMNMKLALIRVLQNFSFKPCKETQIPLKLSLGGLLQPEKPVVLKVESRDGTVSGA
# Method in brief: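 Signal was normalized against complete inhibition by 57 uM ketoconazole. The reaction used 20nM CYP3A4 with 25uM Luciferin-PPXE, 10-min compound preincubation and a 60-min NADPH-supported step at RT.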
# [9] = qHTS Assay for Lipid Storage Modulators (AID 1519; calls by dose curve); conditions: Drosophila S3 cells, BODIPY lipid droplet/cell ratio, laser cytometry, cells loaded with oleic acid; for activity change, negative = inhibition: at 57.5 µM (top of the series)
# Method in brief: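 Cells seeded at 5,000 per well were treated with compounds over a concentration series and loaded with oleic acid (400 uM, as added). Lipid droplet fluorescence (488 nm excitation, 500-530 nm channel) was read by laser-scanning cytometry and normalized to 20 uM Triacsin C.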
# [10] = Primary qHTS for small molecule stabilizers of the endoplasmic reticulum resident proteome: Secreted ER Calcium Modulated Protein (SERCaMP) assay (AID 1508630; active = well fitted curve in the direction sought with a large enough effect; an effect the other way counts as inactive or inconclusive)
# Method in brief: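 GLuc-SERCaMP-expressing SH-SY5Y cells, pretreated 16 h with compound, are challenged with thapsigargin to empty ER calcium stores; after 4 h, coelenterazine is added directly to the medium and luminescence is imaged.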
# [11] = target: Cytochrome P450 3A4 (Homo sapiens) (UniProt P08684); assay: qHTS Assay for Inhibitors and Substrates of Cytochrome P450 3A4 (AID 884; active = well fitted curve in the direction sought with a large enough effect; an effect the other way counts as inactive or inconclusive; also: nearly all actives have a fitted effect of over 50% in size; also: potency is read from the fitted curve at half-maximal effect)
# Method in brief: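 20 nM human CYP3A4 with 25 uM Luciferin-PPXE (at KM) in 200 mM KPO4, preincubated 10 min with compound; NADPH regeneration started a 60 min RT reaction. Luciferin detected by luminescence, normalized to 57 uM ketoconazole as full inhibition.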
# [12] = Confirmation and Secondary Assay for Modulators of Hemoglobin Beta Chain Splicing at IVS2 654 locus (AID 910; active = well fitted curve in the direction sought with a large enough effect; an effect the other way counts as inactive or inconclusive;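 also: HeLa cells stably carrying EGFP split by mutant beta-globin IVS2-654 intron; per-well total GFP intensity by laser scanning cytometry after 2-day treatment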)
# Method in brief: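 Readout: per-well total peak green fluorescence (488 nm ex, 500–520 nm em) from objects 5–250 µm, reflecting correct splicing of an EGFP-654 reporter. Compounds were applied for 2 days at 37 °C to overnight-plated HeLa EGFP-654 cells; controls were DMSO and 500 nM IVS2-654 PNA.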
# [13] = Confirmation and Secondary Assay for Modulators of Hemoglobin Beta Chain Splicing at IVS2 705 locus (AID 930; active = well fitted curve in the direction sought with a large enough effect; an effect the other way counts as inactive or inconclusive;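 also: HeLa cells stably expressing the EGFP-705 splicing reporter; GFP fluorescence per well restored by corrected splicing of the IVS2-705 intron in EGFP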)
# Method in brief: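 HeLa EGFP-705 reporter; 500 cells/well, o/n 37C 5% CO2; cpd 2 d; 488 ex/500-520 em laser scan; total peak GFP intensity/well. Ref: 500 nM […] antisense PNA.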
# [14] = target: Ubiquitin carboxyl-terminal hydrolase 1 (Homo sapiens) (UniProt O94782); assay: Inhibitors of USP1/UAF1: Pilot qHTS (AID 504865; active = well fitted curve in the direction sought with a large enough effect; an effect the other way counts as inactive or inconclusive;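 also: rhodamine fluorescence freed from ubiquitin-rhodamine substrate followed over time; top concentration of the series differs between compounds; nearly all actives have a fitted effect of over 35% in size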)
# Chain of Ubiquitin carboxyl-terminal hydrolase 1 (Homo sapiens) (O94782 whole entry, looked up): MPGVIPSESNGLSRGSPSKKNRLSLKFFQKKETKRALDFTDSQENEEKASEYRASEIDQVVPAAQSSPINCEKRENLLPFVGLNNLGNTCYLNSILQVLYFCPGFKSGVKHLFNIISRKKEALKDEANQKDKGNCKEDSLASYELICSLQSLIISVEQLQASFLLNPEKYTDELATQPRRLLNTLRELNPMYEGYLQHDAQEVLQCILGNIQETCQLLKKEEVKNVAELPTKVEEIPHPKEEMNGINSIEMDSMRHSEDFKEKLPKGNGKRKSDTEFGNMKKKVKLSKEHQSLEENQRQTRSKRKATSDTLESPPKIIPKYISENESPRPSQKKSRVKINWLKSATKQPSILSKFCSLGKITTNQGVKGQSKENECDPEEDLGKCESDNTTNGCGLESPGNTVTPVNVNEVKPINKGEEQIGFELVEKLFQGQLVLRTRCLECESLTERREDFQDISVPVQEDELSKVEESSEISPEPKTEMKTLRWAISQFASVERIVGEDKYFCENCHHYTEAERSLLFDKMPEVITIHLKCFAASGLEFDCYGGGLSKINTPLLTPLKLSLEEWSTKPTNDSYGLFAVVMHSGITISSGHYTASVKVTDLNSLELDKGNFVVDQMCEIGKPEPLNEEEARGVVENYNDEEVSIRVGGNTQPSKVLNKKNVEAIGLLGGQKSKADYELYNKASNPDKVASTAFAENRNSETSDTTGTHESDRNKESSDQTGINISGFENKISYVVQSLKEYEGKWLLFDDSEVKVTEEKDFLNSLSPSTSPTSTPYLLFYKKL
# Method in brief: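 1nM USP1/UAF1 + cpd, 15 min RT; start w/ Ub-Rho 150nM final; kinetic FL 480/540 nm, 6 reads q60 s. Buffer 50mM HEPES pH 7.8, 0.5mM EDTA, 1mM TCEP, 0.01% Tween-20, 0.1 mg/ml BSA.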
# [15] = test system: HIV-1 nucleocapsid protein NCp7 (binding to TG oligonucleotide); assay: HIV Nucleocapsid (AID 346; call rule not given here;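 also: potency is read from the fitted curve at half-maximal effect; potency is for inhibitors that block NC binding and lower polarization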); conditions: HIV-1 NC / fluorescein-TGTGTGTG probe, fluorescence polarization
# Method in brief: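 Fluorescence polarization readout: labelled TG4xF oligo (10 nM) with 100 nM nucleocapsid protein, high-salt (250mM NaCl) Hepes pH 7.5 buffer containing zinc and fresh reducing agents. Compounds added by pin tool; incubation 1 hr, room temperature.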
# [16] = NFAT Signaling Pathway (AID 444); conditions: Jurkat NFAT-bla M1, carbachol, beta-lactamase ratio, 5 h; at 7.69 µM (top of the series);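 also: carbachol stimulus at about its EC50 of 1 µM final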
# Method in brief: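 Read-out: CCF4 FRET ratio (460 nm/530 nm) after 1 h RT dye loading, used for %activity and AC50 from titration series. Cells: Jurkat NFAT-β-lactamase/M1 line, treated with compound plus 1 uM carbachol for 5 h, 37 °C.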
# [17] = target: Cytochrome P450 2D6 (Homo sapiens) (UniProt P10635); assay: qHTS Assay for Inhibitors and Substrates of Cytochrome P450 2D6 (AID 891; active = well fitted curve in the direction sought with a large enough effect; an effect the other way counts as inactive or inconclusive; also: potency is read from the fitted curve at half-maximal effect; nearly all actives have a fitted effect of over 60% in size)
# Chain of Cytochrome P450 2D6 (Homo sapiens) (P10635 whole entry, looked up): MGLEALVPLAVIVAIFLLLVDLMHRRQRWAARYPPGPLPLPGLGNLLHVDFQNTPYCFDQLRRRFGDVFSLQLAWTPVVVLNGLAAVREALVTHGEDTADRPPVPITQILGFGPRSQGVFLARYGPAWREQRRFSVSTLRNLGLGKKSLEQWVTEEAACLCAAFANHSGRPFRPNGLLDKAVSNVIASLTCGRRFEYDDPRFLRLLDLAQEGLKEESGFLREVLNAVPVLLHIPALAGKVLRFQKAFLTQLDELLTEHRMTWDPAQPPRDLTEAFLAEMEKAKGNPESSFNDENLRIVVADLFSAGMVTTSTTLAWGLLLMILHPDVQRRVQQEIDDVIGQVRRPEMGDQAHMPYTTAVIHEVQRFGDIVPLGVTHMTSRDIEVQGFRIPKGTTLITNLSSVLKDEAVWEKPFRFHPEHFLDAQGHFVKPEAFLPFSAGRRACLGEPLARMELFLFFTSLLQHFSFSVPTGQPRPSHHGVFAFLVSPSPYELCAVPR
# Method in brief: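 Human CYP2D6 (5 nM) with 30 uM Luciferin-ME EGE (at Km) in 100 mM KPO4, compound preincubated 10 min, then NADPH regeneration system for 60 min at room temperature. Luciferin read by luminescence; normalized to 1.43 uM quinidine.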
# [18] = qHTS Assay for Identification of Small Molecule Agonists for Hypoxia Response Element Signaling Pathway (AID 914; active = well fitted activation curve with a large enough effect in the signal ratio, with a control signal flat, not every such curve was filed as active; the % refers to the signal ratio); conditions: ME-180 (cervical carcinoma) HRE-bla reporter, beta-lactamase ratio, CoCl2, 17 h; activation: stronger effect = higher value
# Method in brief: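 Read-out: CCF4 FRET ratio of 460nm to 530nm emission (excitation 405nm) after 2.5 hours at room temperature, taken from HRE-bla ME-180 cells that had been exposed to compound and EC50 CoCl2 for 17 hours.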
# [19] = measured here: cell count channel max response
# [20] = measured here: lipid channel max response
Compound,Potency [1],outcome [2],Potency [3],outcome [4],Potency [5],outcome [6],Potency [7],Potency [8],"activity change, negative = inhibition [9]","max response [9, 19] [%]","max response [9, 20] [%]",outcome [10],Potency [11],Potency [12],Potency [13],Potency [14],Potency [15],"activity change, negative = inhibition [16]",Potency [17],activation [18]
O=C(c1csnn1)N1CCC2(CC1)CN(Cc1ccncc1)C2,> 11.4 µM (inactive),inactive,10 µM (active),inactive,> 46 µM (inactive),inactive,inactive,inactive,4.72% (inactive),6.9,14.2,inactive,,,,,,,,
C=C(C)c1cc2cc(C(C)=O)c(O)cc2o1,,,,,,,,inactive,9.94% (inactive),9.32,19.8,inactive,31.6 µM (active),inactive,inactive,inactive,,,,
CN1CCCC2(CCN(C(=O)Oc3ccccc3)CC2)C1,,inactive,,inactive,> 46 µM (inactive),inactive,inactive,,-5.13% (inactive),1.15,-1.11,inactive,,,,,> 20 µM (inactive),,,
CN1CCCCC1c1ccc(-c2cccnc2)nc1 (stereo not drawn),,,,,,,,inactive,6.38% (inactive),12.4,21.9,inactive,,inactive,,inactive,,,,
CC(C)CN1CCC2(CC1)CCN(C(=O)Oc1ccccc1)CC2,,inactive,inactive,inactive,> 46 µM (inactive),inactive,inactive,,3.6% (inactive),-4.31,1.23,inactive,,,,,> 20 µM (inactive),,,
O=C(c1cnccn1)N1CCC2(CC1)CN(Cc1ccncc1)C2,,inactive,,inactive,> 46 µM (inactive),inactive,inactive,,2.96% (inactive),-1.92,3.49,inactive,,,,,> 20 µM (inactive),-23.5% (inactive),,
O=C(Oc1ccccc1)N1CCC2(CCN(Cc3ccccc3)CC2)CC1,,inactive,inactive,inactive,,inactive,inactive,,2.23% (inactive),2.36,6.48,inactive,inactive,,,,> 20 µM (inactive),,,
O=C(Nc1cccc(F)c1)N1CC2(CCNCC2)C1,,inactive,inactive,inactive,> 46 µM (inactive),inactive,inactive,,3.38% (inactive),6.28,12.8,inactive,,,,,,,,
CN1CCC2(CC1)CCN(C(=O)c1ccco1)CC2,> 11.4 µM (inactive),inactive,,inactive,,inactive,inactive,,1.82% (inactive),21.1,24.5,inactive,,,,,,-4.13% (inactive),,
c1cnc(N2CC[C@@]3(CCCNC3)C2)nc1,,inactive,,inactive,> 46 µM (inactive),inactive,inactive,inactive,6.19% (inactive),20.5,29,inactive,,,,,,,7.94 µM (active),
O=C(Nc1cccc(F)c1)N1CC2(CCN(C(=O)Oc3ccccc3)CC2)C1,,inactive,12.6 µM (active),inactive,> 46 µM (inactive),inactive,inactive,12.6 µM (active),5.68% (inactive),-9.16,-1.47,inactive,inactive,,,,,16.5% (inactive),,
CC(C)CN1CC[C@@]2(CCCN(C(=O)c3ccncc3)C2)C1,> 11.4 µM (inactive),inactive,,inactive,,inactive,inactive,,2.73% (inactive),-1.41,4.49,inactive,,,,,,-22.2% (inactive),,
COC(=O)N1CCC2(CCN(CC(C)C)CC2)CC1,,inactive,inactive,inactive,> 46 µM (inactive),inactive,inactive,,0.631% (inactive),-7.4,-4.41,inactive,,,,,> 20 µM (inactive),,,
CC(C)NC(=O)N1CCC2(CC1)CCN(C(=O)Oc1ccccc1)CC2,,inactive,inactive,inactive,> 46 µM (inactive),inactive,inactive,25.1 µM (active),2.9% (inactive),-12.1,-6.43,inactive,inactive,,,,> 20 µM (inactive),,,
N#Cc1cccc(NC(=O)N2CC3(CCN(C(=O)Oc4ccccc4)CC3)C2)c1,> 11.4 µM (inactive),inactive,15.8 µM (active),inactive,> 46 µM (inactive),inactive,inactive,,1.56% (inactive),-4.33,2.3,inactive,inactive,,,,,17.6% (inactive),,-17.9% (inactive)
